Experimental data from PubChem BioAssay (EPA / NIEHS).
Inconclusive results are not listed. Calls of active or inactive are those of the source. Rule for the calls: active = hit-call score of the fitted dose curve at least 0.9, where 1 is the maximum; inconclusive = response in the unintended direction; inactive = score below 0.9.

Tests used:
[1] = ACEA_ER_AUC_viability: ACEA Biosciences xCELLigence Real-Time Cell Analysis on Estrogen Receptor Agonism for Viability (AID 2283782);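 note: hit means loss of impedance signal meaning reduced cell growth or viability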
Outline: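 Viability endpoint: reduced impedance area under the curve relative to DMSO, recorded by real-time electrode sensing over ~80 h of continuous exposure. Duplicate plates of T47D in hormone-depleted medium; eight concentrations, 1:4 dilutions, 100 uM maximum.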

[2] = system: turtle Estrogen Receptor (ESR1), gene 101933533; assay: ATG_trERa_XSP1: Attagene TRANS-FACTORIAL Multi-Species (XSP1) HepG2 Assay for turtle Estrogen Receptor (ESR1) (AID 2283781)
Outline: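 Transactivation measured 24 h post-dose as reporter mRNA (RT-PCR, fluorescent capillary electrophoresis) from an NR-Gal4 turtle ER construct in HepG2. Medium included 3 nM 6-alpha-fluorotestosterone; increase over DMSO fitted.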

[3] = biological target: GAL4 Transcription Factor (Internal Marker), GAL4 (gene 855828) (UniProt P04386); assay: ATG_GAL4_XSP1: Attagene TRANS-FACTORIAL Multi-Species (XSP1) HepG2 Assay for GAL4 Transcription Factor (Internal Marker) (AID 2283789)
GAL4 Transcription Factor (Internal Marker), GAL4 (gene 855828), sequence (P04386 whole entry, looked up, the tested form may be a part): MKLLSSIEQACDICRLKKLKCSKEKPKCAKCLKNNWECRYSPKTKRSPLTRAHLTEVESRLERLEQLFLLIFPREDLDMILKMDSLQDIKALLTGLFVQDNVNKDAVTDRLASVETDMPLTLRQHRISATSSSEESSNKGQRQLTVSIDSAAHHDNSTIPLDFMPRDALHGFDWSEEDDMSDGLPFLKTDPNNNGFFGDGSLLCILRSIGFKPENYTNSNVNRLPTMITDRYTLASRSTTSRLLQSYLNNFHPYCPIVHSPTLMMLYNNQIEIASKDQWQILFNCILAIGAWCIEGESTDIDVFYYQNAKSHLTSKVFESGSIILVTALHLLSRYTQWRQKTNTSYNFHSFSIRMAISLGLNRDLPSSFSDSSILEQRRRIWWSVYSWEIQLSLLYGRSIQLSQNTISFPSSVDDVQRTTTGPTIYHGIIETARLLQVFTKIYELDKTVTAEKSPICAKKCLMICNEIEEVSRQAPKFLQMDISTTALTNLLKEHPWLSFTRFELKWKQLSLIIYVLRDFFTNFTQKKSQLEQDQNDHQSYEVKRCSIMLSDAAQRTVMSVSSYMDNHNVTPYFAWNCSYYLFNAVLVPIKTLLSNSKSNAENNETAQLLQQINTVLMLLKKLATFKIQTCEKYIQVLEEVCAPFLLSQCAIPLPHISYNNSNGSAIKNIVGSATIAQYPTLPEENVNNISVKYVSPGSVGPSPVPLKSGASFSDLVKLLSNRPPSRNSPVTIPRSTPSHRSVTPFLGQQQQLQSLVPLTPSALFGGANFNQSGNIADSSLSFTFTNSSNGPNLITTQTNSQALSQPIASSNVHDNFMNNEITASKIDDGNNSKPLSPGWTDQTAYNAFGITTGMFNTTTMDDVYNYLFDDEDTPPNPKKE
Outline: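 This background-control endpoint measures GAL4-driven reporter mRNA via RT-PCR and capillary electrophoresis of labelled fragments. Transiently transfected HepG2 cells were treated 24 h, with 3 nM 6-alpha-fluorotestosterone included, and gain-of-signal was fitted against DMSO.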

[4] = ATG_M_06_XSP1: Attagene TRANS-FACTORIAL Multi-Species (XSP1) HepG2 Assay for M06 Transcription Factor (Internal Marker) (AID 2283790)
Outline: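 This background-control readout tracks M06 reporter mRNA, measured by RT-PCR and capillary electrophoresis. HepG2 cells transiently carrying the GAL4-UAS reporter panel were dosed for 24 h with 3 nM 6-alpha-fluorotestosterone added for partial AR stimulation; increases were scored relative to DMSO.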

[5] = ATG_M_61_XSP1: Attagene TRANS-FACTORIAL Multi-Species (XSP1) HepG2 Assay for M61 Transcription Factor (Internal Marker) (AID 2283797)
Outline: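 Background-control readout: reporter transcripts measured by RT-PCR and capillary electrophoresis 24 h after dosing transiently transfected HepG2 multi-reporter cells, with 3 nM 6-alpha-fluorotestosterone present. Fitted in the positive direction relative to DMSO.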

[6] = system: zebrafish Peroxisome Proliferator-activated Receptor gamma (PPARg), gene 557037; assay: ATG_zfPPARg_XSP1: Attagene TRANS-FACTORIAL Multi-Species (XSP1) HepG2 Assay for zebrafish Peroxisome Proliferator-activated Receptor gamma (PPARg) (AID 2283801)
Outline: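 Trans-activation readout of chimeric zebrafish PPARg–GAL4 in transiently transfected human HepG2 cells, 24 h chemical exposure (medium includes 3 nM 6-alpha-fluorotestosterone). Reporter transcripts measured by RT-PCR and capillary electrophoresis, fitted as gain over DMSO.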

[7] = biological target: Nuclear receptor subfamily 1 group I member 2 (Mus musculus) (UniProt O54915); assay: ATG_mPXR_XSP1: Attagene TRANS-FACTORIAL Multi-Species (XSP1) HepG2 Assay for mouse Pregnane X Receptor (PXR) (AID 2283803)
Nuclear receptor subfamily 1 group I member 2 (Mus musculus), sequence (O54915 whole entry, looked up, the tested form may be a part): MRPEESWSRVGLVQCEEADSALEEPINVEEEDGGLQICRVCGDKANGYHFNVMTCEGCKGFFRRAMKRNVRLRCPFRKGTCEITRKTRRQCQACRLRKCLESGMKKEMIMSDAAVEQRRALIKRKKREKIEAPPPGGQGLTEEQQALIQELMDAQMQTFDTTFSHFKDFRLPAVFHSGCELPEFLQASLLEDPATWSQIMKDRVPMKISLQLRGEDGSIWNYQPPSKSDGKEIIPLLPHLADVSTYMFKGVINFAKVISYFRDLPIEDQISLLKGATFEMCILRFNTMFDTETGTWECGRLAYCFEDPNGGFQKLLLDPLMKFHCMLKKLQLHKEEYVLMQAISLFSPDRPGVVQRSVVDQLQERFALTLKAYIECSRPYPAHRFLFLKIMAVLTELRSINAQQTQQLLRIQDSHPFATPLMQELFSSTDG
Outline: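 Transiently transfected HepG2 cells expressing a receptor-Gal4 chimera drive a GAL4-UAS reporter; 3 nM 6-alpha-fluorotestosterone included. Reporter mRNA read 24 h post-dose by RT-PCR and capillary electrophoresis; gain of signal relative to DMSO.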

[8] = biological target: frog Thyroid hormone Receptor alpha (TRa), thra-a (gene 397942) (UniProt P15204); assay: ATG_frTRa_XSP1: Attagene TRANS-FACTORIAL Multi-Species (XSP1) HepG2 Assay for frog Thyroid hormone Receptor alpha (TRa) (AID 2283804)
frog Thyroid hormone Receptor alpha (TRa), thra-a (gene 397942), sequence (P15204 whole entry, looked up, the tested form may be a part): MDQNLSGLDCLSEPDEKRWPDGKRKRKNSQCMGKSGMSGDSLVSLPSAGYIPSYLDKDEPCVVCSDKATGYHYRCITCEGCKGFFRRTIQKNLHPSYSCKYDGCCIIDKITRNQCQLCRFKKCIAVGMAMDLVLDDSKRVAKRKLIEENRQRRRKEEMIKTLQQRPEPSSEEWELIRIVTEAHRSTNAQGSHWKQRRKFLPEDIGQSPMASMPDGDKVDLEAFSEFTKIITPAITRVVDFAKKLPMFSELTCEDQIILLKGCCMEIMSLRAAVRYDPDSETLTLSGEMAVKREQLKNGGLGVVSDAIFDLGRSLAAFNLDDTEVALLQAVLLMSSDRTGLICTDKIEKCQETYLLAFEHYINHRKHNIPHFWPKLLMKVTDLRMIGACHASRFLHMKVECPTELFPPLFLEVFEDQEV
Outline: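 Reporter transcript induction, measured by RT-PCR with 6-FAM labelling and capillary electrophoresis, 24 hr after dosing transiently transfected HepG2 cells expressing a frog TRa-GAL4 fusion; medium contained 3 nM 6-alpha-fluorotestosterone; increase over DMSO scored.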

[9] = system: turtle Thyroid Hormone Receptor, alpha (TRa), gene 101949057; assay: ATG_trTRa_XSP1: Attagene TRANS-FACTORIAL Multi-Species (XSP1) HepG2 Assay for turtle Thyroid Hormone Receptor, alpha (TRa) (AID 2283806)
Outline: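 After 24 h chemical exposure, reporter transcripts were measured by RT-PCR with fluorescent primer extension, HpaI digestion and capillary electrophoresis. Cells were transiently transfected HepG2 expressing exogenous NR-Gal4 chimeras; medium contained 3 nM 6-alpha-fluorotestosterone; fitted upward relative to DMSO.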

[10] = biological target: zebrafish Thyroid Hormone Receptor beta (TRb), thrb (gene 30607) (UniProt Q9PVE4); assay: ATG_zfTRb_XSP1: Attagene TRANS-FACTORIAL Multi-Species (XSP1) HepG2 Assay for zebrafish Thyroid Hormone Receptor beta (TRb) (AID 2283809)
zebrafish Thyroid Hormone Receptor beta (TRb), thrb (gene 30607), sequence (Q9PVE4 whole entry, looked up, the tested form may be a part): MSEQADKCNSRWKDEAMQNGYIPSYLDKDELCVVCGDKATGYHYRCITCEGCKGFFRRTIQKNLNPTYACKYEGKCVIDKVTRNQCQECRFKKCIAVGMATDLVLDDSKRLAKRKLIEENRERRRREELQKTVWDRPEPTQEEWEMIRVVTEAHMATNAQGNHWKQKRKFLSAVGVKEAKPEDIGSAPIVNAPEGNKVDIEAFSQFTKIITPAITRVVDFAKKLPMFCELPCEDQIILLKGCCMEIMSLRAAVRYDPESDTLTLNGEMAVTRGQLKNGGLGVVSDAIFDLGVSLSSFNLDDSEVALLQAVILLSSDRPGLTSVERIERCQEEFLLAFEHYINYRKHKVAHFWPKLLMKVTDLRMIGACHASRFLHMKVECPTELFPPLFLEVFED
Outline: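 HepG2 cells transiently transfected with multiplexed GAL4-UAS reporter units expressing chimeric zebrafish TRb–Gal4. Dosed 24 h with 3 nM 6-alpha-fluorotestosterone present; reporter mRNA measured by RT-PCR, HpaI digestion and capillary electrophoresis; gain of signal versus DMSO.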

[11] = ATG_M_06_XSP2: Attagene TRANS-FACTORIAL Multi-Species (XSP2) HepG2 Assay for M06 Transcription Factor (Internal Marker) (AID 2283811);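 note: hits are increases in signal above the DMSO baseline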
Outline: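 Internal-marker reporter transcript, quantified by RT-PCR, 6-FAM labelling, HpaI digestion and capillary electrophoresis, 24 hours after dosing transfected HepG2 cells with 3 nM 6-alpha-fluorotestosterone and 1.5 nM norgestrel present; DMSO baseline.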

[12] = system: turtle Estrogen Receptor (ERa), gene 101933533; assay: ATG_trERa_XSP2: Attagene TRANS-FACTORIAL Multi-Species (XSP2) HepG2 Assay for turtle Estrogen Receptor (ERa) (AID 2283812);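 note: actives raise reporter signal above DMSO so AC50 reflects agonist activity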
Outline: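 Readout is reporter mRNA quantified by RT-PCR with capillary electrophoresis after 24 h compound exposure, increase relative to DMSO. Uses transiently transfected human HepG2 liver cells carrying a chimeric turtle ERa-Gal4 receptor driving GAL4-UAS reporters.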

[13] = biological target: GAL4 Transcription Factor (Internal Marker), GAL4 (gene 855828) (UniProt P04386); assay: ATG_GAL4_XSP2: Attagene TRANS-FACTORIAL Multi-Species (XSP2) HepG2 Assay for GAL4 Transcription Factor (Internal Marker) (AID 2283814);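 note: GAL4 reporter mRNA background control in MRTU transfected cells not a receptor target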
Outline: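 Background-control readout: gain-of-signal fitted against DMSO. After 24 h exposure of transfected HepG2 (MRTU, GAL4-UAS reporters; 3 nM 6-alpha-fluorotestosterone, 1.5 nM norgestrel present), transcripts quantified by RT-PCR and capillary electrophoresis fluorescence.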

[14] = biological target: chicken Estrogen Receptor (ERa), ESR1 (gene 396099) (UniProt P06212); assay: ATG_chERa_XSP2: Attagene TRANS-FACTORIAL Multi-Species (XSP2) HepG2 Assay for chicken Estrogen Receptor (ERa) (AID 2283817);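 note: actives raise reporter signal above DMSO so AC50 reflects ER activation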
chicken Estrogen Receptor (ERa), ESR1 (gene 396099), sequence (P06212 whole entry, looked up, the tested form may be a part): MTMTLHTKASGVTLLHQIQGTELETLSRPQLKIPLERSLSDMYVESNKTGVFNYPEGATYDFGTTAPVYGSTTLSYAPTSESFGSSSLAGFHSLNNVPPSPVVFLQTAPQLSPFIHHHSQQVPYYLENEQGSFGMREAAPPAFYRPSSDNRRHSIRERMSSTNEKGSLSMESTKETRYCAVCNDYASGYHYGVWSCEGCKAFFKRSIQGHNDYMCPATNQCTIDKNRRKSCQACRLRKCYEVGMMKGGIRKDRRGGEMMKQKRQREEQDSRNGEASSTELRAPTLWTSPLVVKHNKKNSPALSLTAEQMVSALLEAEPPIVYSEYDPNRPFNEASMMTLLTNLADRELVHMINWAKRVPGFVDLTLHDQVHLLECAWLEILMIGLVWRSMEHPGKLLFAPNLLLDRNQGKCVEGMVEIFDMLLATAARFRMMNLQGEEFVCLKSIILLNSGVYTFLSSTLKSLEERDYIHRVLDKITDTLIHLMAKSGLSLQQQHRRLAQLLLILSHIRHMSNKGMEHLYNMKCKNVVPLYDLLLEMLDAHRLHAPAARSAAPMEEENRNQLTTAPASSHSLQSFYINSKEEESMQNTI
Outline: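 Reporter mRNA induction read by RT-PCR, fluorescent labelling and capillary electrophoresis after 24 h exposure; positive-direction fit against DMSO baseline. HepG2 cells transfected with multiplexed GAL4-UAS units including chicken ERa chimera; medium contained 3 nM 6-alpha-fluorotestosterone plus 1.5 nM norgestrel.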

SMILES: Nc1ccc(C(=O)OCCCOC(=O)c2ccc(N)cc2)cc1
- outcome [1]: inactive

SMILES: C=CC(=O)NC(C)(C)C
- outcome [1]: inactive

SMILES: C=C(C)C1CC=C(C)C(OC(C)=O)C1 (stereo unspecified)
- AC50 [1]: 81.5 µM (active)

SMILES: C=CC(C)(CCC=C(C)C)OC(=O)C=Cc1ccccc1 (stereo unspecified)
- AC50 [1]: 83.6 µM (active)

SMILES: O=C1CCCCCCCCCCC1
- outcome [1]: inactive

SMILES: CC1C(C)(C)C2=C(C(=O)CCC2)C1(C)C (stereo unspecified)
- outcome [1]: inactive

SMILES: N=C1C=CC(=C(c2ccc(N)cc2)c2ccc(N)cc2)C=C1
- AC50 [1]: 34.5 µM (active)

SMILES: O=C(O[C@@H]1Cc2c(O)cc(O)cc2O[C@@H]1c1cc(O)c(O)c(O)c1)c1cc(O)c(O)c(O)c1
- AC50 [1]: 61 µM (active)

SMILES: CCC1COC(=O)O1 (stereo unspecified)
- outcome [1]: inactive

SMILES: CC(Cl)COP(=O)(OCC(C)Cl)OCC(C)Cl (stereo unspecified)
- outcome [1]: inactive

SMILES: c1ccc2c(c1)[nH]c1ccccc12
- AC50 [1]: 36.4 µM (active)

SMILES: C=CC(=O)O[C@H]1C[C@@H]2CC[C@@]1(C)C2(C)C
- outcome [1]: inactive

SMILES: C1CNCCN1
- outcome [1]: inactive

SMILES: C[N+](C)(C)CCCNS(=O)(=O)C(F)(F)C(F)(F)C(F)(F)C(F)(F)C(F)(F)C(F)(F)C(F)(F)C(F)(F)F
- AC50 [1]: 111 µM (active)

SMILES: COC(=O)C=Cc1ccccc1
- outcome [1]: inactive

SMILES: CC(=O)c1ccccc1O
- outcome [1]: inactive

SMILES: CCCCCCCOC(=O)c1ccc(O)cc1
- AC50 [1]: 24.1 µM (active)

SMILES: CC(C)c1ccc2ncccc2c1
- outcome [1]: inactive

SMILES: CC(C)c1cccc(C(C)C)c1N
- outcome [1]: inactive

SMILES: CC(=O)CCC=C(C)C
- outcome [1]: inactive

SMILES: CC(C)(CO)COC(=O)C(C)(C)CO
- outcome [1]: inactive

SMILES: Clc1cc(Cl)c(Cl)c(Cl)c1Cl
- outcome [1]: inactive

SMILES: CCC(C)c1ccccc1 (stereo unspecified)
- outcome [1]: inactive

SMILES: CCN1CCCC1=O
- outcome [1]: inactive

SMILES: CC1=C(O)C(=O)C(C)O1 (stereo unspecified)
- AC50 [1]: 66.8 µM (active)

SMILES: CCOC(=O)c1ccc(C)cc1
- outcome [1]: inactive

SMILES: CC(C)OC(=O)c1ccccc1
- outcome [1]: inactive

SMILES: c1ccc2cnccc2c1
- outcome [1]: inactive

SMILES: CC(C)(C)NC(=O)[C@H]1CC[C@H]2[C@@H]3CC[C@H]4NC(=O)C=C[C@]4(C)[C@H]3CC[C@]12C
- outcome [2]: inactive
- outcome [3]: inactive
- outcome [4]: inactive
- outcome [5]: inactive
- outcome [6]: inactive
- AC50 [7]: 3.8 µM (active)
- outcome [8]: inactive
- outcome [9]: inactive
- outcome [10]: inactive
- outcome [11]: inactive
- outcome [12]: inactive
- outcome [13]: inactive
- outcome [14]: inactive
